# In PubChem BioAssay (Tox21):
# Where “and” joins values, the source holds several entries; their conditions need not be identical. Equal values may be shown once. Records with an inconclusive call do not appear. A call without a number means that no potency is given here. Where a structure was tested more than once in an assay, its records may differ in their call. Calls of active or inactive are those of the source. Calls come from the whole dose curve; as a rule, active = well fitted curve in the direction sought with a large enough effect in the repeat runs; inconclusive = weak or mixed curves; inactive = no such curve, though single readings can be large; an effect the other way counts as inactive or inconclusive.
# What was measured:
# [1] = qHTS RealTime-Glo MT Cell Viability Assay in HepG2 cells - 40 hour (AID 1224870); note: nearly all actives have a fitted effect of over 50% in size
# Summary of the method: (§1)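 HepG2 cells mixed with RealTime-Glo MT reagents (NanoLuc plus cell-permeant prosubstrate) were seeded at 600 cells/well, incubated 5 h at 37 C/5% CO2, then pinned with compounds in DMSO; nonlytic luminescence tracked viability during 40 h treatment.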
# [2] = A CellTox Green Cytotoxicity Assay to monitor cytotoxicity in HEK293 cells - 40 hour (AID 1224871); note: nearly all actives have a fitted effect of over 45% in size
# Summary of the method: (§2)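 Homogeneous no-lysis format: HEK293 cell suspension mixed with CellTox Green reagent, seeded, incubated 5 h at 37 C/5% CO2, then dosed by pintool with compound in DMSO.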
# [3] = qHTS RealTime-Glo MT Cell Viability Assay in HEK293 cells - 16 hour (AID 1224872); note: nearly all actives have a fitted effect of over 50% in size; note: potency is the fitted concentration of half-maximal effect
# Summary of the method: (§3)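 Viability tracked continuously by luminescence as live cells reduce a prosubstrate for NanoLuc; HEK293 cells preincubated 5 h, compound-treated at 37 C, and read at 0, 8, 16, 24, 32 and 40 h.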
# [4] = qHTS RealTime-Glo MT Cell Viability Assay in HepG2 cells - 8 hour (AID 1224873); note: nearly all actives have a fitted effect of over 55% in size
# Summary of the method: as §1
# [5] = qHTS RealTime-Glo MT Cell Viability Assay in HEK293 cells - 40 hour (AID 1224874); conditions: RealTime-Glo luminescence; max response: stronger effect = lower value; note: nearly all actives have a fitted effect of over 50% in size; note: potency is the fitted concentration of half-maximal effect
# Summary of the method: (§4)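 Measured as luminescence from the same continuously cultured HEK293 wells at successive time points (0, 8, 16, 24, 32, 40 h) after compound addition. Reagent present from seeding; dosing at 5 h; incubation 37 C.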
# [6] = A CellTox Green Cytotoxicity Assay to monitor cytotoxicity in HEK293 cells - 24 hour (AID 1224875); note: series mostly up to about 77 µM; nearly all actives have a fitted effect of over 45% in size
# Summary of the method: as §2
# [7] = A CellTox Green Cytotoxicity Assay to monitor cytotoxicity in HepG2 cells - 16 hour (AID 1224876); note: nearly all actives have a fitted effect of over 45% in size
# Summary of the method: (§5)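 Fluorescent DNA-binding dye, 600 HepG2 cells/well, 5 h preincubation then compound in DMSO; same plates read at 0–40 h, 37 C.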
# [8] = qHTS RealTime-Glo MT Cell Viability Assay in HepG2 cells - 32 hour (AID 1224877); note: nearly all actives have a fitted effect of over 55% in size
# Summary of the method: (§6)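 Viability was tracked continuously by NanoLuc luminescence from prosubstrate reduced by living HepG2 cells, at successive time points over 40 h of compound exposure. Cells with reagent were preincubated 5 h at 37 °C before compound addition.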
# [9] = A CellTox Green Cytotoxicity Assay to monitor cytotoxicity in HepG2 cells - 40 hour (AID 1224879); note: nearly all actives have a fitted effect of over 40% in size
# Summary of the method: as §5
# [10] = qHTS RealTime-Glo MT Cell Viability Assay in HEK293 cells - 0 hour (AID 1224880); note: top concentration of the series differs between compounds; nearly all actives have a fitted effect of over 45% in size
# Summary of the method: as §4
# [11] = A CellTox Green Cytotoxicity Assay to monitor cytotoxicity in HEK293 cells - 32 hour (AID 1224881); note: nearly all actives have a fitted effect of over 40% in size
# Summary of the method: as §2
# [12] = A CellTox Green Cytotoxicity Assay to monitor cytotoxicity in HepG2 cells - 0 hour (AID 1224882); note: nearly all actives have a fitted effect of over 35% in size
# Summary of the method: as §5
# [13] = A CellTox Green Cytotoxicity Assay to monitor cytotoxicity in HepG2 cells - 32 hour (AID 1224883); note: nearly all actives have a fitted effect of over 50% in size
# Summary of the method: as §5
# [14] = A CellTox Green Cytotoxicity Assay to monitor cytotoxicity in HEK293 cells - 8 hour (AID 1224884); note: nearly all actives have a fitted effect of over 35% in size
# Summary of the method: as §2
# [15] = qHTS RealTime-Glo MT Cell Viability Assay in HEK293 cells - 24 hour (AID 1224886); note: nearly all actives have a fitted effect of over 50% in size; note: potency is the fitted concentration of half-maximal effect
# Summary of the method: as §3
# [16] = qHTS RealTime-Glo MT Cell Viability Assay in HEK293 cells - 8 hour (AID 1224887)
# Summary of the method: as §4
# [17] = A CellTox Green Cytotoxicity Assay to monitor cytotoxicity in HEK293 cells - 16 hour (AID 1224888); note: nearly all actives have a fitted effect of over 35% in size
# Summary of the method: as §2
# [18] = qHTS RealTime-Glo MT Cell Viability Assay in HepG2 cells - 0 hour (AID 1224889); note: nearly all actives have a fitted effect of over 50% in size
# Summary of the method: as §6
# [19] = A CellTox Green Cytotoxicity Assay to monitor cytotoxicity in HepG2 cells - 24 hour (AID 1224878); note: nearly all actives have a fitted effect of over 45% in size
# Summary of the method: as §5
# [20] = qHTS RealTime-Glo MT Cell Viability Assay in HepG2 cells - 16 hour (AID 1224885); note: nearly all actives have a fitted effect of over 50% in size
# Summary of the method: as §6
compound,measurement,setting,value
CC(=O)O[C@]1(C(C)=O)CC[C@H]2[C@@H]3C=C(Cl)C4=CC(=O)[C@@H]5C[C@@H]5[C@]4(C)[C@H]3CC[C@@]21C,Potency,[1],inactive
same,Potency,[2],inactive
same,Potency,[3],21.9 µM (active) and inactive
same,Potency,[4],inactive
same,Potency,[5],21.9 µM (active)
same,Potency,[6],inactive
same,Potency,[7],inactive
same,Potency,[8],inactive
same,Potency,[9],inactive
same,Potency,[10],inactive
same,Potency,[11],inactive
same,Potency,[12],inactive
same,Potency,[13],inactive
same,Potency,[14],inactive
same,Potency,[15],21.9 µM (active)
same,Potency,[16],inactive
same,Potency,[17],inactive
same,Potency,[18],inactive
C=C(C)C1CC=C(C)CC1 (configuration not stated),Potency,[1],inactive
same,Potency,[2],inactive
same,Potency,[3],inactive
same,Potency,[4],inactive
same,Potency,[6],inactive
same,Potency,[7],inactive
same,Potency,[8],inactive
same,Potency,[19],inactive
same,Potency,[9],inactive
same,Potency,[10],inactive
same,Potency,[11],inactive
same,Potency,[12],inactive
same,Potency,[13],inactive
same,Potency,[14],inactive
same,Potency,[20],inactive
same,Potency,[15],inactive
same,Potency,[16],inactive
same,Potency,[17],inactive
same,Potency,[18],inactive
O=P(O)(O)O,Potency,[1],inactive
same,Potency,[2],inactive
same,Potency,[3],inactive
same,Potency,[4],inactive
same,max response,[5],-1.49% (inactive) and 1.49% (inactive)
same,Potency,[6],inactive
same,Potency,[7],inactive
same,Potency,[8],inactive
same,Potency,[19],inactive
same,Potency,[9],inactive
same,Potency,[10],inactive
same,Potency,[11],inactive
same,Potency,[12],inactive
same,Potency,[13],inactive
same,Potency,[14],inactive
same,Potency,[20],inactive
same,Potency,[15],inactive
same,Potency,[16],inactive
same,Potency,[17],inactive
same,Potency,[18],inactive
CC(C)=CCC/C(C)=C\CO,Potency,[1],inactive
same,Potency,[2],inactive
same,Potency,[3],inactive
same,Potency,[4],inactive
same,max response,[5],0.916% (inactive) and 13.7% (inactive)
same,Potency,[6],inactive
same,Potency,[8],inactive
same,Potency,[19],inactive
same,Potency,[9],inactive
same,Potency,[10],inactive
same,Potency,[11],inactive
same,Potency,[12],inactive
same,Potency,[13],inactive
same,Potency,[14],inactive
same,Potency,[20],inactive
same,Potency,[15],inactive
same,Potency,[17],inactive
same,Potency,[18],inactive
O=CCc1ccccc1,Potency,[1],inactive
same,Potency,[2],inactive
same,Potency,[3],inactive
same,Potency,[4],inactive
same,Potency,[6],inactive
same,Potency,[7],inactive
same,Potency,[8],inactive
same,Potency,[19],inactive
same,Potency,[9],inactive
same,Potency,[10],inactive
same,Potency,[11],inactive
same,Potency,[12],inactive
same,Potency,[13],inactive
same,Potency,[14],inactive
same,Potency,[20],inactive
same,Potency,[15],inactive
same,Potency,[17],inactive
same,Potency,[18],inactive
CCCCCCCCCC(=O)OC,Potency,[1],inactive
same,Potency,[2],inactive
same,Potency,[3],inactive
same,Potency,[4],inactive
same,Potency,[6],inactive
same,Potency,[7],inactive
same,Potency,[8],inactive
same,Potency,[19],inactive
same,Potency,[9],inactive
same,Potency,[10],inactive
same,Potency,[11],inactive
same,Potency,[12],inactive
same,Potency,[13],inactive
same,Potency,[14],inactive
same,Potency,[20],inactive
same,Potency,[15],inactive
same,Potency,[16],inactive
same,Potency,[17],inactive
same,Potency,[18],inactive
